Chronic BCR inh: chronic active BCR signaling inhibition; AID 493014; Potency, µM (series often up to 46.1 µM), without a hit: top-dose activity change, negative = inhibition, actives largely listed as inhibitors; actives 0.05% (n = 340,000); ABC-DLBCL IkBa-CBG/CBR reporter, luminescence ratio, 4 h; active means well fitted inhibition curve with a large enough effect in the signal ratio, with a control signal flat, not every such curve was filed as active; inconclusive means small, poorly fitted or top-dose-only effect, or effect the other way, or a change in a side signal; the % refers to the signal ratio;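 further: plate controls were basal doxycycline-induced cells for no effect and cells given 10 µM MG132 for full effect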
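Cell line TMD8 (human ABC DLBCL), stably expressing tet-inducible CBG68-IkBa fusion and CBR; IMDM/0.5% FBS; cpd up to 46 uM; dox induction, 4 h, 37C/5% CO2; dual luminescence; green/red ratio; MG132 control.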
a7 integrin act: activates integrin-mediated alleviation for muscular dystrophy; alpha7betagal myoblasts, beta-gal FDG fluorescence, 48 h; Potency, µM (highest dose often 38.3 µM), for the others: at the top dose activation, actives largely listed as activators; actives 0.064% (n = 350,000); AID 624291;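 further: 100% = response of the positive control SU9516; nearly all actives have a fitted effect of over 60% in size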
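Alpha7betagal+/- myoblasts (passage 13) were plated 16-24 hr, then exposed to compounds (1:260 dilution of DMSO stock) for 48 hours at 37C. After MPER lysis, β-galactosidase reporter activity was read as FDG fluorescence (ex 480/em 540) after 30 minutes.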
RORgamma inh: blocks mouse ROR gamma transcriptional activity; Drosophila S2 Gal4-RORgamma UAS-luciferase reporter, 20 h; Potency, µM (top dose mostly 53.6 µM), inactives show top-dose activity change, negative = inhibition, actives largely listed as inhibitors; actives 5.4% (n = 310,000); AID 2551; further: on the % scale 0 is the no-effect control and ±100 the full control effect; nearly all actives have a fitted effect of over 60% in size
Target sequence (P51450 whole entry, looked up, the tested form may be a part): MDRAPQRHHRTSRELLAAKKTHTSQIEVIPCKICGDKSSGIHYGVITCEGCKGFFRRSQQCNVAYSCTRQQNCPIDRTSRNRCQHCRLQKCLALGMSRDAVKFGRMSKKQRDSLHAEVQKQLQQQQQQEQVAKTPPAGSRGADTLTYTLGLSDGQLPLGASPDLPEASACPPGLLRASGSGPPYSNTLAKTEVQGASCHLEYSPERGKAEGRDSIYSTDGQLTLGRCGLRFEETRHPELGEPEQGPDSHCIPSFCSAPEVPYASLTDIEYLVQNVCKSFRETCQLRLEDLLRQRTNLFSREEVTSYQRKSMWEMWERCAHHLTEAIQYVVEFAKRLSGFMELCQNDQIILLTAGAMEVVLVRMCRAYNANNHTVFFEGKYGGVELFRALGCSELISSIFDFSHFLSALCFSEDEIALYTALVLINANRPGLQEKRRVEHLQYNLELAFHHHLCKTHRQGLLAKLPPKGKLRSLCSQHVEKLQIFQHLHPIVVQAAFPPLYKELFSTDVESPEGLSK
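ROR gamma transcriptional activity was tracked as Gal4-UAS luciferase output in stably transfected Drosophila Schneider cells, with compound added 1 hr before 700 uM copper sulfate induction and a 20 hr ambient-temperature incubation.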
Mito fusion act: inhibitors of mitochondrial division or activators of mitochondrial fusion. Potency, µM (series often up to 46.1 µM), without a hit: at the top dose growth rescue (activation), most hits filed as activators. actives 0.23% (n = 320,000). AID 485298. S. cerevisiae fusion-defective mutant growth rescue, CellTiterGlo 48 h; further: % of control where 0% means no effect; nearly all actives have a fitted effect of over 45% in size
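Compounds are tested for their ability to restore growth of mitochondrial fusion-defective yeast strains at non-permissive 37C in YPEG medium over 48 hours. Viability is quantified by luciferase luminescence.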
uPA generation: cell surface uPA generation inhibition | cell surface uPA generation assay, qHTS | Potency, µM (highest dose often 38.3 µM), for the others: at the highest dose activity change, negative = inhibition, most hits filed as inhibitors | actives 0.31% (n = 330,000) | AID 540303; active means well fitted inhibition curve with a large enough effect; inconclusive means small, poorly fitted or top-dose-only effect; inactive means no such curve, though single readings can be large or run the other way; tested in mouse RAW 264.7 cells; further: on the % scale 0 is the no-effect control and ±100 the full control effect; nearly all actives have a fitted effect of over 55% in size
Gal4-VP16 FLuc: counter-screen for ROR gamma inhibitors: Gal4-VP16 reporter. Drosophila S2 Gal4-VP16 UAS-luciferase, luminescence, 20 h. Potency, µM (series often up to 53.6 µM), for inactives: top-dose activity, negative = inhibition, actives largely listed as inhibitors. actives 3.5% (n = 310,000);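 further: Gal4-VP16 expression switched on by copper sulfate through the metallothionein promoter; on the % scale 0 is the no-effect control and ±100 the full control effect; nearly all actives have a fitted effect of over 50% in size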
* = called active by the depositor; [ ] = dose if it differs, or a comment. The list is not random: actives were taken first. Their share in the collection is about 5.5%. Unless noted, the call rests on the fitted dose curve; in most records, active means well fitted curve in the direction sought with a large enough effect; inconclusive means small, poorly fitted or top-dose-only effect, or another doubt; inactive means no such curve, though single readings can be large; an effect the other way counts as inactive or inconclusive. Potency means the concentration at half of the fitted maximal effect.

For CCc1cc2c(=O)n(Cc3ccco3)c(SCC(=O)N(C)C3CCS(=O)(=O)C3)nc2s1 (stereo unspecified) the results were Chronic BCR inh inconclusive, a7 integrin act -8.3%, RORgamma inh 10µM*, Mito fusion act 0.9%, uPA generation -7.0% and Gal4-VP16 FLuc inconclusive.
`COC(=O)c1cc(OC)c(OC)cc1NC(=O)c1ccc(OC)c(OC)c1` gave Chronic BCR inh inconclusive, a7 integrin act 3.0%, RORgamma inh 11.8%, Mito fusion act 7.3%, uPA generation -0.8% and Gal4-VP16 FLuc -5.0%.
For CC1=NN(C(=O)CSCc2ccccc2)C(O)(c2ccc(Cl)cc2)C1 (stereo unspecified) the results were Chronic BCR inh inconclusive, a7 integrin act 31.9%, RORgamma inh 10µM*, Mito fusion act 10.8%, uPA generation 0.2% and Gal4-VP16 FLuc inconclusive.
Cc1ccc(-c2nnc(SCC(=O)Nc3ccccc3F)o2)cc1 was read as Chronic BCR inh inconclusive, a7 integrin act 21.5%, RORgamma inh 6.8%, Mito fusion act -6.9%, uPA generation 8.91µM* and Gal4-VP16 FLuc 1.0%.
For COc1cc(/C=N/NC(=O)c2ccc3c(c2)OCCO3)c(Br)c(Br)c1O the results were Chronic BCR inh inconclusive, a7 integrin act 3.9%, RORgamma inh 13.2%, Mito fusion act inconclusive, uPA generation -18.7% and Gal4-VP16 FLuc -2.3%.
`O=C(Nc1cccc(F)c1)N1CC2(CCN(S(=O)(=O)c3ccccc3)CC2)C1` gave RORgamma inh 21.3% and Gal4-VP16 FLuc -0.4%.
`O=C(NCc1ccccn1)c1ccccc1OCc1ccc(Cl)cc1Cl` gave Chronic BCR inh -0.6%, a7 integrin act 27.9%, Mito fusion act 19.7% and uPA generation -13.2%.
Cc1cccc(NC(=S)NC2CC3CCCC(C2)N3Cc2cccs2)c1C (stereo unspecified) was read as Chronic BCR inh -11.9%, a7 integrin act -22.9%, RORgamma inh 2.51µM*, Mito fusion act -14.6%, uPA generation -3.3% and Gal4-VP16 FLuc inconclusive.
`Cc1ccc(S(=O)(=O)Nc2ccccc2C=NNC(=O)c2ccncc2)cc1` gave a7 integrin act -26.9%.
Screening CC(C)(C)c1cc(C(=O)N2CCc3ccccc32)ccn1 returned Chronic BCR inh 2.0%, a7 integrin act 41.7%[7.66 µM], RORgamma inh inconclusive, Mito fusion act 6.1% and Gal4-VP16 FLuc 7.7%.
CC(=O)CSc1ccc(-c2nc3ccccc3[nH]2)cn1 was read as Chronic BCR inh 8.2%, a7 integrin act -6.0%, RORgamma inh 10µM*, Mito fusion act -19.1%, uPA generation -13.0% and Gal4-VP16 FLuc 11.2µM*.
Screening O=C(CCc1ccccc1)NCC(c1ccco1)N1CCc2ccccc21 (stereo unspecified) returned Chronic BCR inh inconclusive, a7 integrin act 5.1%, Mito fusion act 10.1% and uPA generation 3.16µM*.
For Cc1nn(-c2ccccn2)c2c1-c1nc(N)ncc1CC2 the results were Chronic BCR inh -1.2%, a7 integrin act -3.1%, RORgamma inh -31.0%, Mito fusion act -1.9%, uPA generation -3.9% and Gal4-VP16 FLuc -14.2%.
For O=C1NCCCC1C(=O)N/N=C/c1cc([N+](=O)[O-])ccc1O (stereo unspecified) the results were Chronic BCR inh -1.1%, a7 integrin act 11.6%, RORgamma inh -42.3%, Mito fusion act 6.8%, uPA generation 0.4% and Gal4-VP16 FLuc -9.2%.
Clc1ccc(CN2C3=NCCCN3c3ccccc32)c(Cl)c1 was read as Chronic BCR inh 0.3%, a7 integrin act -24.3%, RORgamma inh -2.6%, Mito fusion act -2.7%, uPA generation -5.3% and Gal4-VP16 FLuc -3.5%.
For CCCn1c(-c2ccc(F)cc2)nc2c(NCCN3CCCC3)nc(C)nc21 the results were RORgamma inh -12.5% and Gal4-VP16 FLuc 3.3%.
O=C(CSc1nc2ccccc2c(=O)n1CCC(=O)N1CCN(c2ccccc2)CC1)NCC1CCCO1 (stereo unspecified) was read as Chronic BCR inh 0.2%, a7 integrin act -7.8%, RORgamma inh 19.1%, Mito fusion act 3.0%, uPA generation 7.2% and Gal4-VP16 FLuc 0.5%.
For O=C(NC(=S)NC1CCC(O)CC1)c1ccco1 (stereo unspecified) the results were Chronic BCR inh 0.5%, a7 integrin act -21.7% and uPA generation 0.5%.
For O=C(c1cccs1)N1CCN(C23CC4CC(CC(C4)C2)C3)CC1 the results were Chronic BCR inh 5.3%, a7 integrin act -25.8%, RORgamma inh inconclusive, Mito fusion act -2.2%, uPA generation -6.8% and Gal4-VP16 FLuc -21.9%.
Screening COC(=O)/C=C/COc1ccccc1[N+](=O)[O-] returned Chronic BCR inh inconclusive, a7 integrin act -56.2%, RORgamma inh -28.1%, Mito fusion act -2.4%, uPA generation 11.2µM* and Gal4-VP16 FLuc -0.4%.
Screening C=CCn1c(=O)c(C(=O)NCCc2ccccc2)c(O)c2ccccc21 returned Chronic BCR inh 11.7%, a7 integrin act -4.2%, RORgamma inh 14.1µM*, Mito fusion act 3.3%, uPA generation -4.4% and Gal4-VP16 FLuc inconclusive.
`COc1ccc(-c2cc(COc3ccccc3)on2)cc1` gave Chronic BCR inh inconclusive, a7 integrin act 10µM*, RORgamma inh 21.3%, Mito fusion act 10.3%, uPA generation -3.5% and Gal4-VP16 FLuc 24.0%.
Screening COc1ccccc1N(C)S(=O)(=O)c1ccc(Cl)c(C(=O)NC2=NCCS2)c1 returned Chronic BCR inh 5.0%, a7 integrin act 4.5%, RORgamma inh -20.8%, Mito fusion act -3.3%, uPA generation -1.0% and Gal4-VP16 FLuc -2.9%.
`Cc1cc(C)cc(NC(=S)N(CCN(C)C)C(C)c2cccnc2)c1` (stereo unspecified) gave Chronic BCR inh 8.9%, a7 integrin act -3.6%, RORgamma inh 11.2µM*, Mito fusion act inconclusive, uPA generation 1.8% and Gal4-VP16 FLuc 0.4%[10 µM].
For CC1CC2(CC(C)(C(=O)CSc3n[nH]c(-c4ccccc4Cl)n3)OC2=O)C(=O)O1 (stereo unspecified) the results were Chronic BCR inh -0.1%, a7 integrin act 14.2%, RORgamma inh 10µM*, Mito fusion act 0.9%, uPA generation -5.7% and Gal4-VP16 FLuc inconclusive.
Screening COc1ccc(NS(=O)(=O)c2cccc(C(=O)N3CCN(S(=O)(=O)c4ccccc4)CC3)c2)cc1 returned a7 integrin act -19.2% and uPA generation 1.2%.
COC(=O)N/N=C\c1ccc(OC/C=C/c2ccccc2)c(OC)c1 was read as Chronic BCR inh -2.5%, a7 integrin act 17.2%, RORgamma inh 17.5%, Mito fusion act 1.1%, uPA generation 3.5% and Gal4-VP16 FLuc -10.1%.
Screening COCCN1C(=O)c2ccc(C(=O)Nc3nccs3)cc2C1=O returned Chronic BCR inh inconclusive, a7 integrin act -2.4%, RORgamma inh -32.5%, Mito fusion act 3.0%, uPA generation -2.7% and Gal4-VP16 FLuc -4.3%.

Source: PubChem (National Center for Advancing Translational Sciences (NCATS))
